Laboratory results reported in the supplement of paper PMC11732987, “Enantioselective OTUD7B fragment discovery through chemoproteomics screening and high-throughput optimisation” (Communications Chemistry, 2025).

What was measured:
Assay in all cases: log2 ratio of Biotin-Ahx-Ub-VS probe labelling (fragment/DMSO); higher = less target engagement (more negative = stronger competition), active = hit call of the paper (q ≤ 0.05, log2 ratio ≤ -1)
Settings in all cases: compound concentration: 200 uM; treatment time: 3 h
OTUD6B = target: T1, OTUD6B (UniProt Q8N6M0)
T1 sequence (whole entry): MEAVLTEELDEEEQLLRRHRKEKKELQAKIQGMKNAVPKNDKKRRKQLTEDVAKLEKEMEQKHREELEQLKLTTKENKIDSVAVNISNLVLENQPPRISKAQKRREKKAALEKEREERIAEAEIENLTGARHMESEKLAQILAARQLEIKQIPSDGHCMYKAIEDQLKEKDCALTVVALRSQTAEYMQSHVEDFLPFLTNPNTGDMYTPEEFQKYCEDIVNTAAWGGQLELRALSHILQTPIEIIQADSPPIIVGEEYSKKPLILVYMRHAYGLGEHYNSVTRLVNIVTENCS
Method in brief: (§1)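 The table lists average log2 ratios of fragment over vehicle, from an unpaired t-test on global-median-normalised Spectronaut label-free quantities. Proteins with ≥2 unique peptides were used. Samples were HEK293T lysate (495 µg) treated in triplicate with fragment at 200 µM or vehicle for 3 h, then with Biotin-Ahx-Ub-VS (0.5 µM final) for 1 h, with labelled DUBs NeutrAvidin-enriched and run by diaPASEF LC-MS/MS.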

OTUD7B = target: T2, OTUD7B (UniProt Q6GQQ9)
T2 sequence (whole entry): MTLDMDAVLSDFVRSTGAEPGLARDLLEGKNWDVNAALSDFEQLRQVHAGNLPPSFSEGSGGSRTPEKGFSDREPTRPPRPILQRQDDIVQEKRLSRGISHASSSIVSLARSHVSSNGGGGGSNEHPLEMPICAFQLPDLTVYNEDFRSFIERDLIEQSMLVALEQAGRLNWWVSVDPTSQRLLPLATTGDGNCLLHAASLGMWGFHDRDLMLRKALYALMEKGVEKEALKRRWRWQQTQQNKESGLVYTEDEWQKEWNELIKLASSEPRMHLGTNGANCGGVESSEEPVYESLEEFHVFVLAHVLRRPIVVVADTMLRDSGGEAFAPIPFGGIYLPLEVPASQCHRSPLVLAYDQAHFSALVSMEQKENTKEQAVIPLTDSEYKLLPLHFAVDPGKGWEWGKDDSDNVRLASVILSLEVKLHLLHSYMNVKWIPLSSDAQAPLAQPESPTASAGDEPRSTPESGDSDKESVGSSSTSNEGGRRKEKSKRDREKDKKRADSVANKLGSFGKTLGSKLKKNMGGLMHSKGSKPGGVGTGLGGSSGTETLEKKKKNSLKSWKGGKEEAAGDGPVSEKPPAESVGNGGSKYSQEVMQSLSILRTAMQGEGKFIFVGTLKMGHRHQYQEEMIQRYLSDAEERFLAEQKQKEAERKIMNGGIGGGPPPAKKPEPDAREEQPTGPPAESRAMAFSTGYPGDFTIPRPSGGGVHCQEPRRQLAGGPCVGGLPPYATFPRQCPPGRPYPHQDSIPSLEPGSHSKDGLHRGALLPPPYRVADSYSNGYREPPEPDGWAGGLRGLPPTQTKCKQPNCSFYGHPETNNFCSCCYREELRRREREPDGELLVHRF
Method in brief: as §1

PRPF8 = PRPF8 (UniProt Q6P2Q9)
Method in brief: as §1

PSMD7 = target: T3, PSMD7 (UniProt P51665)
T3 sequence (whole entry): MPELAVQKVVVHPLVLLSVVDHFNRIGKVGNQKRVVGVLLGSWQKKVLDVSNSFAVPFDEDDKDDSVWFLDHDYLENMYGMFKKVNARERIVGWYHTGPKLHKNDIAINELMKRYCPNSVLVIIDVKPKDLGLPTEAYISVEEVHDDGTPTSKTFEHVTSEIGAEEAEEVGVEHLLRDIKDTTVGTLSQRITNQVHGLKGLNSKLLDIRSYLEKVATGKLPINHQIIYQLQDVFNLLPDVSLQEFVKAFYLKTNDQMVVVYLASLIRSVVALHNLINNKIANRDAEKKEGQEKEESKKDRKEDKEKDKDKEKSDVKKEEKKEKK
Method in brief: as §1

UCHL1 = UCHL1 (UniProt P09936)
Method in brief: as §1

UCHL3 = target: T4, UCHL3 (UniProt P15374)
T4 sequence (whole entry): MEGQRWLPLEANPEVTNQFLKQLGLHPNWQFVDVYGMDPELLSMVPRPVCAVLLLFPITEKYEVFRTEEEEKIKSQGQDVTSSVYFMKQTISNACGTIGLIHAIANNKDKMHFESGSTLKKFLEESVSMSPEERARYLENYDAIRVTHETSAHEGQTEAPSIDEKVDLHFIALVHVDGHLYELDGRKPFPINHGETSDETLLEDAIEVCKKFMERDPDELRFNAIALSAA
Method in brief: as §1

UCHL5 = target: T5, UCHL5 (UniProt Q9Y5K5)
T5 sequence (whole entry): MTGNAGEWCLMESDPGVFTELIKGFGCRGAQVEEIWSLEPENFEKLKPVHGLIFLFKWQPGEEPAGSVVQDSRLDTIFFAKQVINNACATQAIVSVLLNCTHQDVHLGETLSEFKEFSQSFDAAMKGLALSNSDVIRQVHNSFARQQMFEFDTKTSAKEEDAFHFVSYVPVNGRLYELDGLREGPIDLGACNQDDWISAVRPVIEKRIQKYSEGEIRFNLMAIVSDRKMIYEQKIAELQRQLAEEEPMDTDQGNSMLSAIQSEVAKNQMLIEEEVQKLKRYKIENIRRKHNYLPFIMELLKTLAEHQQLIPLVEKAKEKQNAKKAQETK
Method in brief: as §1

USP10 = USP10 (UniProt Q14694)
Method in brief: as §1

USP15 = target: T6, USP15 (UniProt Q9Y4E8)
T6 sequence (whole entry): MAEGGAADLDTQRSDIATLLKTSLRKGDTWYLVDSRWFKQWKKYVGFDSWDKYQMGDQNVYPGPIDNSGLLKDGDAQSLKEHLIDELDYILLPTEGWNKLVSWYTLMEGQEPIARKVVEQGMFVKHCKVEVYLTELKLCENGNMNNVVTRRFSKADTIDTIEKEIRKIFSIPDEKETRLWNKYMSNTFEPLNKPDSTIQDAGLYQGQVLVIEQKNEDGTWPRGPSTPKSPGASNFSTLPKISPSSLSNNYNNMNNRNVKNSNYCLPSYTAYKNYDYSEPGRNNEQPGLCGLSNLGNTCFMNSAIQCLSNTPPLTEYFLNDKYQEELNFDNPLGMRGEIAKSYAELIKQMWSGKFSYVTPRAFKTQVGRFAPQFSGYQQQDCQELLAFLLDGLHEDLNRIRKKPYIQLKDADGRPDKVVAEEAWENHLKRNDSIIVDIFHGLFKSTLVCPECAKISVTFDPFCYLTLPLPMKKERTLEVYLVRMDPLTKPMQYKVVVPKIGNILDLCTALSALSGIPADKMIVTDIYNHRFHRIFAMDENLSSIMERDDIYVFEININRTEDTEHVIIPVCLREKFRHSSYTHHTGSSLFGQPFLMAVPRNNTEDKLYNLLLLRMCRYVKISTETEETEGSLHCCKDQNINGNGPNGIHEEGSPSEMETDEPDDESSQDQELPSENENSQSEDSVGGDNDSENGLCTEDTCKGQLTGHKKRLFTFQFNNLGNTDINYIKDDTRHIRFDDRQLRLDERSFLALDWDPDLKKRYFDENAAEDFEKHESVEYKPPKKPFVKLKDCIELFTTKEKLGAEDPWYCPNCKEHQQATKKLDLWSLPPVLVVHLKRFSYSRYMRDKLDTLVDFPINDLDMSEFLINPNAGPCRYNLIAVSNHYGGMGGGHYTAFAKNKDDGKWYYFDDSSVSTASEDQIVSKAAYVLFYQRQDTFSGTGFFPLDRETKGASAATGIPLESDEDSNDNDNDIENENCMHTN
Method in brief: as §1

USP16 = USP16 (UniProt Q9Y5T5)
Method in brief: as §1

Measured: log2 ratio of Biotin-Ahx-Ub-VS probe labelling

Chain of UCHL1 (P09936 whole entry, looked up): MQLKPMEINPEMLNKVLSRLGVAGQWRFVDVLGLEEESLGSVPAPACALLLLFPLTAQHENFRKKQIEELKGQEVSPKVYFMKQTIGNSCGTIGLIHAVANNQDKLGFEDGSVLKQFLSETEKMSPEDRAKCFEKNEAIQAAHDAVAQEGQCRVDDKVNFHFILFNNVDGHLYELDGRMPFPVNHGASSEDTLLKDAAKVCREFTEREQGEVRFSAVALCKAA
Chain of USP10 (Q14694 whole entry): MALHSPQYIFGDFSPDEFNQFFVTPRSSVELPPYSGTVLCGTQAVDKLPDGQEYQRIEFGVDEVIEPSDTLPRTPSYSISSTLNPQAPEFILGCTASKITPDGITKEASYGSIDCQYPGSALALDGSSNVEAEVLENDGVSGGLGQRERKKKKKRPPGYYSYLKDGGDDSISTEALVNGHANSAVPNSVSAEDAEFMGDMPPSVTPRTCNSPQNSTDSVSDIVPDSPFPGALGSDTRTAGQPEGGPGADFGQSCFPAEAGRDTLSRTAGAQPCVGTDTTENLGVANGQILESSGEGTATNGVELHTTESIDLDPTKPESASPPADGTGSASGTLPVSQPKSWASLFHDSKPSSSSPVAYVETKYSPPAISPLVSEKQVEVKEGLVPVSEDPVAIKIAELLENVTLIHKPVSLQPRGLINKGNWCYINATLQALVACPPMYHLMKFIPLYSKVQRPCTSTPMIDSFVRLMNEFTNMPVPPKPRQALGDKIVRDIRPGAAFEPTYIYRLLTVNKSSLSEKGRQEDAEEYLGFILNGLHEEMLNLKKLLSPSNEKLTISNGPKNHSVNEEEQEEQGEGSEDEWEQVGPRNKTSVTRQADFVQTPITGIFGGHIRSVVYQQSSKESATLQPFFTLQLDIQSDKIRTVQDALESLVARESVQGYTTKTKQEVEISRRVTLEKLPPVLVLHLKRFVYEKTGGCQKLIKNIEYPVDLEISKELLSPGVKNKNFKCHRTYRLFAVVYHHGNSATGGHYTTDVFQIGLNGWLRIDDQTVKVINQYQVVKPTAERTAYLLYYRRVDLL
Chain of USP16 (Q9Y5T5 whole entry, looked up): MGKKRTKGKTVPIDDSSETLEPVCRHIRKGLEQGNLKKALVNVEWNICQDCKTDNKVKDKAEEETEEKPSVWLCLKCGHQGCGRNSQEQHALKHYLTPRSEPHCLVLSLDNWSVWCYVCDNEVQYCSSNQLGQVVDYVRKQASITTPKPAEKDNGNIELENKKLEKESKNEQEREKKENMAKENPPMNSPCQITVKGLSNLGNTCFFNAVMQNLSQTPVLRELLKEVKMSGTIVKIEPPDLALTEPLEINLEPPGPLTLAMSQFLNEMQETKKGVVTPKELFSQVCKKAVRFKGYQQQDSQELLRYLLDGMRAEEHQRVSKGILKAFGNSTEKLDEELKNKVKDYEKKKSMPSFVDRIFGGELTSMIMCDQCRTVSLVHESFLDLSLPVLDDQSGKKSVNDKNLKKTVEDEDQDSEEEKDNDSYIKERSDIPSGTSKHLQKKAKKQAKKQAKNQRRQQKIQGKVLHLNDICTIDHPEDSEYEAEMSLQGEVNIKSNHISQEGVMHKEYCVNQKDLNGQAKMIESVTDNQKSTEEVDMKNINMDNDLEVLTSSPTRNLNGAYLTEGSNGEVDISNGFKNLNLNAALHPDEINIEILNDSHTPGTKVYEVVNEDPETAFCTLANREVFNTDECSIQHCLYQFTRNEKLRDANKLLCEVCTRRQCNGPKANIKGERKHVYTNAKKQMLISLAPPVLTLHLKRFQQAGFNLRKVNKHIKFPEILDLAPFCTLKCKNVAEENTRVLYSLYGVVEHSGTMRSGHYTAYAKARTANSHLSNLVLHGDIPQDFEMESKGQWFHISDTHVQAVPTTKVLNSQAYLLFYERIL

Cl.O=C(CCl)NCc1ccnc(Oc2ccccc2F)c1
active: UCHL1 -1.49
inactive: OTUD6B -0.263 | OTUD7B -0.533 | PRPF8 -0.054 | PSMD7 -0.0622 | UCHL3 0.27 | UCHL5 -0.282 | USP10 -0.187 | USP15 -0.115 | USP16 0.275
